Reference: PubChem BioAssay AID743314 (Broad Institute, 2014)
Measured potencies and affinities stand elsewhere. Inconclusive results are not listed. The source made the active and inactive calls.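 The calls were made as follows: active = fitted half-maximal concentration no higher than twice the top tested dose, in every repeat run; inconclusive = repeat runs disagree, poor fit, or flat partial inhibition; inactive = the rest.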

Target: Endoplasmic reticulum aminopeptidase 1 (Homo sapiens) (UniProt Q9NZ08)
Assay: ERAP1 aminopeptidase inhibitors, dose response, biochemical, cherry-pick, set 2, plate reader (AID 743314)
Settings: Recombinant ERAP1, Leu-AMC fluorescence, 60 min; series mostly up to 11 µM

Chain of Endoplasmic reticulum aminopeptidase 1 (Homo sapiens) (Q9NZ08 whole entry, looked up): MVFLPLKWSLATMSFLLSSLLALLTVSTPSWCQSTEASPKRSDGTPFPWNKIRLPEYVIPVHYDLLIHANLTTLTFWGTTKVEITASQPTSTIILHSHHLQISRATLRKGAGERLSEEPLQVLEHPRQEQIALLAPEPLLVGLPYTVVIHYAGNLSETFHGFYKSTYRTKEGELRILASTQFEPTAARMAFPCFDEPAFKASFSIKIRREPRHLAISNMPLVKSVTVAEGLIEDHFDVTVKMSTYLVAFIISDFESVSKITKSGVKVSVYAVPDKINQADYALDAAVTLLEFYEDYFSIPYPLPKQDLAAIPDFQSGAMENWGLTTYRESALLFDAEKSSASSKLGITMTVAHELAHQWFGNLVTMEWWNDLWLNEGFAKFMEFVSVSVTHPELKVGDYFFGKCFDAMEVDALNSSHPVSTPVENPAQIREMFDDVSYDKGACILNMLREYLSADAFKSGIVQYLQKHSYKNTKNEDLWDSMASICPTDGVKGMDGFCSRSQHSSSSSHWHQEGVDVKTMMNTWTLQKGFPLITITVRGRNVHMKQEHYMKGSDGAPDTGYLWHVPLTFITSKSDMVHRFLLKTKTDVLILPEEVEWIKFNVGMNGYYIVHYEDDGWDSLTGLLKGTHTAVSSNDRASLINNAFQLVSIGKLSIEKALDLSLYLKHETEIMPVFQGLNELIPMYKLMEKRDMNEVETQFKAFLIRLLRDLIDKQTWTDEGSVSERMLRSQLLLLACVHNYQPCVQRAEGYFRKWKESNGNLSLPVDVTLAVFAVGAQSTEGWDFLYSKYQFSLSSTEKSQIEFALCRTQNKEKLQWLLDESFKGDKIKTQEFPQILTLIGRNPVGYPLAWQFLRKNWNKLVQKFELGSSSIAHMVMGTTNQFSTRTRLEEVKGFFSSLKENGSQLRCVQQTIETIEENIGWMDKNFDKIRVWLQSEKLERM

SMILES	outcome
Cc1cc(=O)oc2cc(OCC(=O)N3CCN(C(C)c4ccccc4)CC3)c(Cl)cc12 (configuration not stated)	inactive
Cc1cc(OCC(=O)NC(Cc2ccc(Cl)cc2)C(=O)O)c2c3c(c(=O)oc2c1)CCCC3 (configuration not stated)	inactive
